In PubChem BioAssay (NCI):
Compounds without any hit were thinned out: in the full panel of roughly 83,000, 20% have a hit.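 Single-concentration screen, 48 h exposure, 96-well plates. Endpoint: percent growth. Below 10 = active.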 Active and inactive are the calls of the source.

system: OVCAR-4 ovarian; experiment: NCI-60 one-dose screen, 48 h (100 = growth as untreated, 0 = no growth, -100 = all killed); settings: 10 µM unless noted

How did the growth turn out when `CC(=O)N1N=C2N(Cc3ccccc3)C(=O)c3c(sc4c3CCCC4)N2C1c1cn(-c2ccccc2)nc1-c1ccc(Cl)cc1` (centres undefined) was run?
Its growth is 115% (inactive).

How did the growth turn out when `COc1ccc2c(c1)C(=O)/C(=C/c1cccc(OCC(=O)c3ccccc3)c1)O2` was run?
Its growth is -55.1% (active).

Which growth does the source give for `NC(=S)NNC1CCCCC1` here?
Its growth is 91.1% (inactive).

Which growth does the source give for `NC(CSC(c1ccccc1)(c1ccccc1)c1ccc(F)cc1)C(=O)O` (centres undefined) here?
The growth was 48.8% (inactive).

With `CC1=C[S+](c2ccccc2)c2cccc3cc4ccccc4c1c23` (centres undefined) as the molecule, how does the growth read?
The growth was 17.4% (inactive).

Which growth does the source give for `Cn1c(I)c(C#C[Si](C)(C)C)c(=O)[nH]c1=O` here?
Its growth is -65% (active).

Which growth does the source give for `COc1ccc2c(-c3ccc(F)cc3)c(C#N)c(=NC(C)=O)oc2c1` here?
Its growth is 92.5% (inactive).

`Nc1ccc(S(=O)(=O)Nc2ccnn2-c2ccccc2)cc1` was tested. Which growth did it give?
Its growth is 109% (inactive).

For `Cc1cn(C2CC(F)C(CO)O2)c(=O)[nH]c1=O` (centres undefined), which growth is on record?
The growth was 93.1% (inactive).

With `CCCN1C(=O)CSC1=Nc1ccc2cc3ccc(N=C4SCC(=O)N4CCC)cc3nc2c1` as the molecule, how does the growth read?
Its growth is 15.3% (inactive).

With `CC(=O)c1cc2c(c(O)c1C)C(=O)C(=O)c1c(O)cccc1-2` as the molecule, how does the growth read?
Its growth is -97.6% (active).

How did the growth turn out when `CC(C)(C)NC(C1=CC(C)(C)c2ccccc2C1=O)c1ccccc1` (centres undefined) was run?
Its growth is -52.9% (active).

How did the growth turn out when `CC(=O)N1N=C(CCC(=O)c2nc3ccc([N+](=O)[O-])cc3[nH]2)OC1c1ccc(O)cc1` (centres undefined) was run?
Its growth is 109% (inactive).

How did the growth turn out when `CCC1(C(N)=O)CC2C=CC1CC2` (centres undefined) was run?
Its growth is 108% (inactive).

Which growth does the source give for `C=C1C(=O)O[C@H]2[C@H]1CC/C(C(=O)Nc1ccc(OC)c(C(N)=O)c1O)=C\CC[C@@]1(C)O[C@@H]21` here?
The growth was 67.2% (inactive).

How did the growth turn out when `Nc1nc2ccc(CNc3ccc(C(=O)NC(CC(=O)O)C(=O)O)cc3)cc2c(=O)[nH]1` (centres undefined) was run?
The growth was 65.6% (inactive).

With `CCOC(=O)NNc1nncc2ccccc12` as the molecule, how does the growth read?
The growth was 116% (inactive).

`COc1ccc2c(c1)nnc1c3cccnc3[nH]c21` was tested. Which growth did it give?
The growth was 14.8% (inactive).

With `CC1(C)N=C(N)N=C(N)N1c1ccc(F)c(C(F)(F)F)c1` as the molecule, how does the growth read?
The growth was 55.3% (inactive).

`O=C1CN(CCN2CC(=O)NC(=O)C2)CC(=O)N1` was tested. Which growth did it give?
The growth was 96.1% (inactive).

With `COc1ccc(/C(Cl)=N/N=C(\Cl)c2cc(OC)c(OC)c(OC)c2)cc1OC(C)=O` as the molecule, how does the growth read?
Its growth is 99.4% (inactive).

For `CC1(C)N=C(N)N=C(N)N1c1cccc(CCCCc2ccccc2)c1`, which growth is on record?
Its growth is 7.12% (active).

Which growth does the source give for `CC(=O)c1ccc2c(c1)C1C=CCC1[C@H](c1cc3c(cc1Br)OCO3)N2` (some centres undefined) here?
The growth was 56.1% (inactive).

With `Clc1ccc2c(c1)nnn1c3ncccc3c(Br)c21` as the molecule, how does the growth read?
Its growth is 77.1% (inactive).
